High-throughput results (PubChem)
JMJD2A Tudor inh: qHTS Assay for Inhibitors of JMJD2A-Tudor Domain | AlphaScreen JMJD2A-Tudor / H3K4me3 peptide binding | AID 504339, 2011 | 390,000 compounds, 4.4% hits | Potency, µM (titrated, usually from 114 µM), for inactives: top-dose activity change, negative = inhibition, hits mostly inhibitors | Lysine-specific demethylase 4A (Homo sapiens), O75164; also: % is scaled to controls: 0 for no effect and ±100 for the full control effect; nearly all actives have a fitted effect of over 50% in size
G9a inh: qHTS Assay for Inhibitors of Histone Lysine Methyltransferase G9a; G9a H3K9 monomethylation, AlphaScreen, 2 h; 350,000 compounds, 8.8% hits; Potency, µM (top dose mostly 102 µM), without a hit: top-dose activity, negative = inhibition, actives largely listed as inhibitors; also: % is scaled to controls: 0 for no effect and ±100 for the full control effect; nearly all actives have a fitted effect of over 75% in size
Target sequence (Q96KQ7 913-1193 limits assumed): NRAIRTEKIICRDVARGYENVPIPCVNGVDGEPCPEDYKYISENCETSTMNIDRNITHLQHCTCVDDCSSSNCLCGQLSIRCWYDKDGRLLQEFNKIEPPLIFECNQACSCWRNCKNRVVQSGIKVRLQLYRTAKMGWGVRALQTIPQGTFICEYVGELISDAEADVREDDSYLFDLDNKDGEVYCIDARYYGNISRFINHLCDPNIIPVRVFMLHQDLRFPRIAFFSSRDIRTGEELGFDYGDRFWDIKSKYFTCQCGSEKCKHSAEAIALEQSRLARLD
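G9a (20 nM) was preincubated 15 min with compound, then reacted 2 h at room temperature with 500 nM biotin-H3K9 peptide and 20 µM SAM. Monomethyl-H3K9 detected by AlphaScreen using anti-H3K9me1 antibody.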
L3MBTL1 inh: qHTS Assay for the Inhibitors of L3MBTL1 | Lethal(3)malignant brain tumor-like protein 1 (Homo sapiens), Q9Y468 | AlphaScreen L3MBTL1–H3K9me1 peptide binding | Potency, µM (highest dose often 57.1 µM), for inactives: at the highest dose activity, negative = inhibition, most hits filed as inhibitors | 230,000 compounds, 0.66% hits | AID 485360, 2010; also: % is scaled to controls: 0 for no effect and ±100 for the full control effect; nearly all actives have a fitted effect of over 60% in size
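L3MBTL1 (50 nM) pre-complexed 30 min with biotinylated H3(1-15)K9me1 peptide (75 nM), then compounds added for 30 min at room temperature; AlphaScreen streptavidin donor/nickel chelate acceptor beads (10 ug/mL final) read after 30 min dark incubation.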
HP1b chromo inh: HTS for Inhibitors of HP1-beta Chromodomain Interactions with Methylated Histone Tails. Chromobox protein homolog 1 (Homo sapiens), P83916. AlphaScreen HP1-beta / biotin-H3K9me3 peptide binding. Potency, µM (highest dose often 114 µM), without a hit: top-dose activity change, negative = inhibition, hits mostly inhibitors. 390,000 compounds, 0.56% hits. AID 540317, 2011; also: nearly all actives have a fitted effect of over 70% in size
Target sequence (P83916 whole entry, looked up): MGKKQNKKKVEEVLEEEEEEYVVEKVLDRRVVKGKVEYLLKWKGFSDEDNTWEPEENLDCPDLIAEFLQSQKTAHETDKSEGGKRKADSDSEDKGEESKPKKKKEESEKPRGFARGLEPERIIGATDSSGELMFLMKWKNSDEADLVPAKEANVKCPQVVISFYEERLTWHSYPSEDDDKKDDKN
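Compound inhibition of the preformed complex between 50 nM HP1-beta and 50 nM biotinylated H3K9me3 peptide was read by AlphaScreen. Buffer was PBS pH 7.4 with 0.01% Tween-20. Incubations ran 30 min at room temperature, with 10 ug/mL donor/acceptor beads.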
GLS inh: qHTS for Inhibitors of Glutaminase (GLS) | Potency, µM (doses to about 45.5 µM), inactives show at the highest dose activity change, negative = inhibition, most hits filed as inhibitors | GLS enzymatic activity, qHTS titration | 410,000 compounds, 0.21% hits; also: % is scaled to controls: 0 for no effect and ±100 for the full control effect
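Assay buffer: 45 mM KH2PO4 pH 8.2, 0.02% Tween-20. hKGA acts on L-glutamine (1 mM solution added); product glutamate is reported by an oxidase/peroxidase Amplex Red coupling, with fluorescence taken at baseline and 30 min.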
BAZ2B inh: qHTS Assay for Inhibitors of BAZ2B; Bromodomain adjacent to zinc finger domain protein 2B (Homo sapiens), Q9UIF8; AlphaScreen BAZ2B-H3K14Ac peptide displacement; Potency, µM (highest dose often 114 µM), inactives show at the highest dose activity change, negative = inhibition, actives largely listed as inhibitors; 360,000 compounds, 4.4% hits; also: % is scaled to controls: 0 for no effect and ±100 for the full control effect; nearly all actives have a fitted effect of over 60% in size
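Protein-peptide AlphaScreen: BAZ2B 50 nM, b-H3K14Ac 50 nM, 1x PBS pH 7.4 + 0.01% Tween-20. Preincubation 30 min RT; cpd 30 min RT (top 110 uM); beads 20 min RT, light-protected.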
The depositor's hits bear a star; ? = inconclusive; nt = no result given; [ ] = dose if it differs, or a comment. Sampled rows, rich in hits. Any-hit rate of the full collection: about 10%. Calls follow the shape of the dose curve; as a rule, active = well fitted curve in the direction sought with a large enough effect; inconclusive = small, poorly fitted or top-dose-only effect, or another doubt; inactive = no such curve, though single readings can be large; an effect the other way counts as inactive or inconclusive. Potency is read from the fitted curve at half-maximal effect.

SMILES	JMJD2A Tudor inh	G9a inh	L3MBTL1 inh	HP1b chromo inh	GLS inh	BAZ2B inh
CC1=NN(c2ccccc2)C(=O)C1C(=O)c1ccccc1 (configuration not stated)	?	?	2%	0%	15%	-37%
CN(C/C=C/c1ccccc1)C1CCCCC1	-13%	-21%	5%	72%	0%	-18%
O=S(=O)(Nc1ccc(-n2cccc2)cc1)c1ccc(F)cc1	-8%[11.4 µM]	50µM*	nt	?	-3%	?
COc1ccc(N2CCN(CC(O)COc3cc(C)cc(C)c3)CC2)cc1 (configuration not stated)	?	40µM*	nt	-16%	32%	40µM*
O=C(Nc1ccc2oc(-c3ccncc3)nc2c1)c1ccc2c(c1)OCCO2	56µM*	20µM*	nt	-19%	2%	56µM*
C[C@H](NC(=O)OC(C)(C)C)c1nnc(SCc2ccc(Cl)cc2Cl)o1	19%	0%[59 µM]	nt	35%	-1%	0%
COc1ccc([N+](=O)[O-])cc1NCc1ccccc1	42%[57.1 µM]	97%[59 µM]	47%	123%	10%	22%
Cc1csc(SCC(=O)NC(=O)NC(C)(C)C)n1	0%	-1%[59 µM]	nt	35%	1%	-13%
Cc1cccc(C)c1NC(=O)Cn1nc(C)c2sc3ccccc3c2c1=O	-35%	-48%[59 µM]	nt	19%	-1%	?
CS(=O)(=O)N(CCC#N)Cc1ccc(/C=C2\C(=O)Nc3ccccc32)o1	-30%	45µM*	-1%	-11%	2%	-22%
O=C(N/N=C/c1ccc(N2CCOCC2)s1)c1ccccc1Cl	?	?	-17%	-22%	47%	-34%
COc1ccccc1CN1CCNC(=O)C1CC(=O)NCCCN1CCCC1=O (configuration not stated)	-2%	71µM*	nt	27%	8%	-6%[57.1 µM]
Cc1ccc(C)c(Nc2nc3c(S(=O)(=O)c4ccc(Br)cc4)nnn3c3ccsc23)c1	56µM*	18µM*	nt	4%	-16%	50µM*
Cn1c(C(=O)NCCN2CCN(c3ccccc3F)CC2)cc2c(=O)n(C)c3ccccc3c21	-25%	45µM*	0%	-6%	1%	0%
Cc1nn(CCCC(=O)NCc2cccc(Cl)c2)c(=O)c2c1sc1ccccc12	7%	-30%[59 µM]	nt	36%	4%	2%
COC(=O)c1ccccc1NC(=O)CNCCc1ccc(OC)c(OC)c1	25µM*	7.9µM*	nt	-34%	-4%	20µM*
O=C(c1ccco1)N(CCC(c1ccccc1)c1ccco1)Cc1ccccc1 (configuration not stated)	56µM*	?	?	-1%	-6%	50µM*
CC(C)(C)N/N=C/c1c(O)n(-c2ccc(Cl)cn2)c(=O)c2ccccc12	-17%	3.2µM*	?	-3%	-4%	-10%
COCCNC(=O)CSc1nnc2[nH]c(=O)cc(C)n12	-6%	-8%[59 µM]	nt	37%	-3%	2%
OC(CNCC1COc2ccccc2O1)COCc1cccs1 (configuration not stated)	1.6µM*	8.9µM*	-4%	-51%	12%	89µM*
N#C/C(=C\c1ccc(OCc2ccc(Cl)cc2)cc1)C(=O)Nc1cccc(C(=O)O)c1	?	?	nt	10%	79%	56µM*
NC(=O)COC(=O)c1cccc(S(=O)(=O)N2CCN(c3ccccc3)CC2)c1	0%	-31%	-18%	20%	2%	16%
O=C(CSc1nnc(-c2ccccc2F)o1)N1CCc2ccccc21	-4%	1%[59 µM]	nt	24%	-2%	1%
COc1cccc(CNC(=O)c2c(O)nc3ccccn3c2=O)c1	-12%	?	nt	17%	4%	0%
CCCn1c(N)c(N(CCOC)C(=O)Cc2ccc(S(=O)(=O)N3CCOCC3)s2)c(=O)[nH]c1=O	-34%	50µM*	-9%	15%	7%	0%
SMILES	JMJD2A Tudor inh	G9a inh	L3MBTL1 inh	HP1b chromo inh	GLS inh	BAZ2B inh
O=c1c(-c2cc(F)cc(F)c2)nc2cnc(N3CCNCC3)nc2n1-c1ccccc1	nt	9%[0.501 µM]	nt	nt	nt	nt
Oc1ccc2c(c1)OCC1(O)Cc3cc(O)c(O)cc3C21 (configuration not stated)	20µM*	-115%[2.33 µM]	nt	?	?	nt
COc1ccc(S(=O)(=O)N2CCC(N3CCN(Cc4ccccc4)C(=O)C3=O)CC2)cc1	79µM*	-3%[59 µM]	nt	20%	2%	0%
Cc1ccsc1/C=N/N1CCOCC1	-21%	-2%	-6%	2%	1%	-18%
Cc1ccc(-c2nc(NCc3ccco3)c3ccccc3n2)cc1	-32%	?	5%	-6%	-4%	-30%
Cc1ccc2nc(-c3ccco3)c(Nc3ccc4c(c3)OCCO4)n2c1	-10%	?	nt	41%	-13%	-13%
CCCn1nnc(NC(=S)NC(=O)c2cccs2)n1	7.9µM*	14µM*	8%	-13%	-1%	-29%
COc1cccc(N2CCN(S(=O)(=O)c3cn(C)c(C)n3)CC2)c1	-6%	5%[59 µM]	nt	24%[57 µM]	2%	3%
COc1cccc(-c2coc3cc4oc(=O)c(CCC(=O)O)c(C)c4cc23)c1	-8%	-31%	nt	12%	13µM*	4%
CN1C=CC=C/C1=C1\SC(=S)N(CC(=O)O)C1=O	-11%	20µM*	-11%	7%	21%	50µM*
COc1ccc(N/C=C2\C(=O)CCc3c2oc2cc(Cl)c(O)c(Cl)c32)cc1	-36%	40µM*	0%	-14%	?	-37%
O=C(NCc1ccccc1)C(c1ccncc1)N(C(=O)c1ccccn1)c1ccccc1 (configuration not stated)	25µM*	22µM*	nt	47%	7%	50µM*
COc1ccccc1CNC(=O)c1cccn1-c1nnc(N2CCCC2)s1	-9%	6%[59 µM]	nt	21%	-1%	-2%
O=C1C(=O)N(CCN2CCOCC2)C(c2ccc(Cl)cc2)/C1=C(/O)c1ccc(S(=O)(=O)N2CCOCC2)cc1 (configuration not stated)	-4%	56µM*	nt	54%	0%	24%
